Results filed as inconclusive are left out. Calls follow the shape of the dose curve; as a rule, active = well fitted inhibition curve with a large enough effect; inconclusive = small, poorly fitted or top-dose-only effect; inactive = no such curve, though single readings can be large or run the other way.
experiment: Primary qHTS for small molecule stabilizers of the endoplasmic reticulum resident proteome: Secreted ER Calcium Modulated Protein (SERCaMP) assay (AID 1508630); details: SH-SY5Y GLuc-SERCaMP (Gaussia luciferase released on ER calcium loss) secretion, thapsigargin, luminescence; series mostly up to 38.4 µM; activity change, negative = inhibition: at the top concentration
Summary of the method: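 The SH-SY5Y reporter protocol was run at 3 concentrations up to 38.3 uM (primary) or 11 concentrations (follow-up): 16 h compound, 100 nM thapsigargin for 4 h, then extracellular luciferase luminescence.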
% is scaled to controls: 0 for no effect and ±100 for the full control effect.

Activity change, negative = inhibition, inactive:
CC(C)=CCn1cnc2c1c(=O)n(C)c(=O)n2C -24.8%
CC1=CC2C(C)(C)CC(=O)C[C@]2(C)CC1COc1ccc2c(c1)CC(=O)C=C2 (some centres not stated) 8.67%
COc1c2ccoc2nc2c(OC)c(O[C@@H]3O[C@H](C)[C@@H](O)[C@@H](O)[C@H]3O)ccc12 -5.76%
COc1ccc(C(=O)OC2CC3CC[C@H](C2)N3C(C)=O)cc1OC (some centres not stated) 5.69%
COc1ccccc1C1OC(=O)CC1C(=O)OC[C@@H]1CCCN2CCCCC12 (some centres not stated) 4.32%
C[C@]12CCC(=O)C=C1CCC1C3CC[C@](O)(C(=O)CO)[C@@]3(C)CC3OC312 (some centres not stated) -32.8%
O=C1CC(c2ccc(O[C@@H]3OC(CO)[C@@H](O)C(O)C3O)cc2)Oc2cc(O)ccc21 (some centres not stated) -12.8%
CC(=O)C1(C)CC2(CC(C)(C)OC2=O)C(=O)O1 (configuration not stated) -23%
CC1NC(C(=O)O)Cc2c1[nH]c1ccccc21 (configuration not stated) 6.01%
CCCCN(CC)CCOc1cccc2ccccc12 242%
CC1=C2C(=CO[C@H](C)[C@H]2C)C(=O)C(C(=O)O)=C1O -3.77%
CC(C)C1=CC2=CC[C@H]3[C@](C)(C(=O)O)CCC[C@]3(C)C2CC1 (some centres not stated) -2.83%
C=C1C[C@@]23CC4C5[C@@]6(C)C[C@H](O)C[C@@]57C2[C@H](O)[C@@H]1[C@H](O)[C@H]3[C@H]7N4C6 -24.2%
CC1=CC[C@@]2(CO)COC(c3ccccc3O)C1C2 (some centres not stated) 16.1%
C[n+]1ccc(/C=C/c2ccc3ccccc3c2)cc1 4.42%
CC12CC[C@@](C(=O)O)(C(=O)C1=O)C2(C)C -12.3%
C=CC(C)(O)CC1[C@@]2(C)CCCC(C)(C)C2CC[C@]1(C)O (some centres not stated) 57.4%

— PubChem BioAssay (NCATS)
